Holding throughout (assay): DAPPL (digital affinity profiling via proximity ligation, sequencing); 10 mM Tris-HCl pH 7.5, 50 mM NaCl, 1 mM DTT, 4% glycerol, room temperature, 30 min; GST-TFs on glutathione beads, 16-mer random dsDNA library, 0.1% formaldehyde crosslink after washing; high values mean tight binding
Holding throughout (settings): protein: recombinant; tags: N-terminal GST; dsDNA, one strand shown

One test addresses T1, FLI1 (Homo sapiens, UniProt Q01543 1-452).
T1 sequence: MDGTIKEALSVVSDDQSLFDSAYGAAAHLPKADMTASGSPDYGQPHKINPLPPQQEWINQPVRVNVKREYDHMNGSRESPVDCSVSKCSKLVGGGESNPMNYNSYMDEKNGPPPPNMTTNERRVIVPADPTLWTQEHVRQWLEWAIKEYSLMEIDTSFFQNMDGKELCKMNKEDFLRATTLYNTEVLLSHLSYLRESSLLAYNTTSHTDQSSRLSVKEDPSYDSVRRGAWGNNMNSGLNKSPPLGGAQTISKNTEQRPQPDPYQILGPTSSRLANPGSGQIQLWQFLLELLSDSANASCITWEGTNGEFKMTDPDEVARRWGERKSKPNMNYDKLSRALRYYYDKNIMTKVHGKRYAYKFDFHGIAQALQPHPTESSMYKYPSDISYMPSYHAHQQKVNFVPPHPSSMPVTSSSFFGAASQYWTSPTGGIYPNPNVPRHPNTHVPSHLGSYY
In outline: (§1)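 Each value of binding signal is a hexamer's read frequency for a factor divided by the same hexamer's frequency in the tag-only sample. Barcoded, bead-captured GST fusions of human transcription factors made in yeast were pooled with that sample and incubated with 200 nmole of a random double-stranded 16-mer DNA library in Tris/NaCl/DTT/glycerol buffer at room temperature for 30 min. Washing, 0.1% formaldehyde crosslinking, proximity ligation, PCR and Illumina NextSeq500 sequencing followed.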

In a further test the target is T2, ELK1 (Homo sapiens, UniProt P19419 1-428).
T2 sequence: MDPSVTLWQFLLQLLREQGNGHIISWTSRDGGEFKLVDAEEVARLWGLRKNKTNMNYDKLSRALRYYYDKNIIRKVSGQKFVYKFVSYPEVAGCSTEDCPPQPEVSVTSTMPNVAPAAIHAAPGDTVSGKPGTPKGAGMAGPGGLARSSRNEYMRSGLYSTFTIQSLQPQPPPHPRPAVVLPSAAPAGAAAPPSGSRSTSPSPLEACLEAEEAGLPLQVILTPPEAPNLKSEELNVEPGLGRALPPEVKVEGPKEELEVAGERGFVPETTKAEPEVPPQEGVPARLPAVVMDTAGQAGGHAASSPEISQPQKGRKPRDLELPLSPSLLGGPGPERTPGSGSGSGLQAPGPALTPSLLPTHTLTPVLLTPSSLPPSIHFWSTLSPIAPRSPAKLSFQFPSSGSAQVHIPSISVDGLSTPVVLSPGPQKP
In outline:
as §1

The target in another test is T3, ERG (Homo sapiens, UniProt P11308 1-479).
T3 sequence: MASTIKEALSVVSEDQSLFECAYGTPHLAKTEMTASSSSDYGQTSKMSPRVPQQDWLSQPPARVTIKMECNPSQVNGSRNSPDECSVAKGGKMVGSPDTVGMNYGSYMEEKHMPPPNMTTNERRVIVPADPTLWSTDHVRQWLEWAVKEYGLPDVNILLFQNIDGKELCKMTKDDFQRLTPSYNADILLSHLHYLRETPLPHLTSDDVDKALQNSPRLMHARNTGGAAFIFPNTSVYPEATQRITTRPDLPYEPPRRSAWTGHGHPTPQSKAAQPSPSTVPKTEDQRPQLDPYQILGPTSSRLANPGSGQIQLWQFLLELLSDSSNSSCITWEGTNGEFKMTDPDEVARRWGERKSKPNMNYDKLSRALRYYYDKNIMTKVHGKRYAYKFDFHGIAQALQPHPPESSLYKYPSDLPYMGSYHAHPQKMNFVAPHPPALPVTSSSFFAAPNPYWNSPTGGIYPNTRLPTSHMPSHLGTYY
In outline:
as §1

A further test deals with ELF1 (Homo sapiens, UniProt P32519 1-619). An outline of the steps: as §1
The target in the next test is SPIB (Homo sapiens, UniProt Q01892 1-262). In outline: as §1
The next test has as its target T4, ELK3 (Homo sapiens, UniProt P41970 1-407).
T4 sequence: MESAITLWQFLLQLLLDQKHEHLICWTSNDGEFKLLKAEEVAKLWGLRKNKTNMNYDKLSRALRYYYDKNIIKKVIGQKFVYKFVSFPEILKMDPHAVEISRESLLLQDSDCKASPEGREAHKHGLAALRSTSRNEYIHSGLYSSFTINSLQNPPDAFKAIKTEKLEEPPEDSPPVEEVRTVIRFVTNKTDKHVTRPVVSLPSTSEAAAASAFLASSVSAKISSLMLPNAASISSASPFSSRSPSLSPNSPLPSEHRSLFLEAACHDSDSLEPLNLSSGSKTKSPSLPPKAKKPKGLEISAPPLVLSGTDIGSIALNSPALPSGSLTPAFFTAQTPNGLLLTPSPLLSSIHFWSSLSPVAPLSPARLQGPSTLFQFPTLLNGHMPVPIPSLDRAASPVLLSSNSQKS
An outline of the steps: as §1

The target of the next test is T5, SPIC (Homo sapiens, UniProt Q8N5J4 1-248).
T5 sequence: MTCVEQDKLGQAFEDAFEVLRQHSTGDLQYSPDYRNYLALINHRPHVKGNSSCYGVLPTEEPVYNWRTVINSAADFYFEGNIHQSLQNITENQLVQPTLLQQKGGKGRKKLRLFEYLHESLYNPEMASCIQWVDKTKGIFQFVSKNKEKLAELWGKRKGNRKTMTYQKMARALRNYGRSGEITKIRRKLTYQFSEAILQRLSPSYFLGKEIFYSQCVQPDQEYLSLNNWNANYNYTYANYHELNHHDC
In outline:
as §1

Another test has as its target ELF4 (Homo sapiens, UniProt Q99607 1-663). An outline of the steps:
as §1

The target in the next test is T6, ETV2 (Homo sapiens, UniProt O00321 1-342).
T6 sequence: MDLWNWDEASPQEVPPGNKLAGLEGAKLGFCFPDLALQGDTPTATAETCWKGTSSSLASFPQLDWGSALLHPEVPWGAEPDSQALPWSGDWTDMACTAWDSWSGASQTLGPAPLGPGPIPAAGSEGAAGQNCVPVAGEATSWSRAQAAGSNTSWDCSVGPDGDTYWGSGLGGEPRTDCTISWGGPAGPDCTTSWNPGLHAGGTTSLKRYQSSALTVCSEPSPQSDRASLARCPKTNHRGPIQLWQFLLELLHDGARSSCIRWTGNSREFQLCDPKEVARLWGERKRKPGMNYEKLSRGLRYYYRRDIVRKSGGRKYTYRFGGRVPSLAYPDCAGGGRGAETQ
In outline: as §1

The next test concerns the target T7, ELF3 (Homo sapiens, UniProt P78545 1-371).
T7 sequence: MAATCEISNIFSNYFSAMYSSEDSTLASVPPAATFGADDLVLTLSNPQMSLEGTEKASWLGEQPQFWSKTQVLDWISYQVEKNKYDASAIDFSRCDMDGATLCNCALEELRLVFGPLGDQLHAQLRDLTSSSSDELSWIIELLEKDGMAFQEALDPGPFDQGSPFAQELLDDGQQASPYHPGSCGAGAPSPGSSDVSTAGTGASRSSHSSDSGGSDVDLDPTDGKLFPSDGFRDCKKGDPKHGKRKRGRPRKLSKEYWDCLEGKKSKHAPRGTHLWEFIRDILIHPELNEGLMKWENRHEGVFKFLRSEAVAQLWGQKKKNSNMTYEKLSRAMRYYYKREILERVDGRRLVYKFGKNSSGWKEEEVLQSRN
An outline of the steps: as §1

A further test addresses ETV1 (Homo sapiens, UniProt P50549 1-477). In outline:
as §1

A further test deals with T8, ERF (Homo sapiens, UniProt P50548 1-548).
T8 sequence: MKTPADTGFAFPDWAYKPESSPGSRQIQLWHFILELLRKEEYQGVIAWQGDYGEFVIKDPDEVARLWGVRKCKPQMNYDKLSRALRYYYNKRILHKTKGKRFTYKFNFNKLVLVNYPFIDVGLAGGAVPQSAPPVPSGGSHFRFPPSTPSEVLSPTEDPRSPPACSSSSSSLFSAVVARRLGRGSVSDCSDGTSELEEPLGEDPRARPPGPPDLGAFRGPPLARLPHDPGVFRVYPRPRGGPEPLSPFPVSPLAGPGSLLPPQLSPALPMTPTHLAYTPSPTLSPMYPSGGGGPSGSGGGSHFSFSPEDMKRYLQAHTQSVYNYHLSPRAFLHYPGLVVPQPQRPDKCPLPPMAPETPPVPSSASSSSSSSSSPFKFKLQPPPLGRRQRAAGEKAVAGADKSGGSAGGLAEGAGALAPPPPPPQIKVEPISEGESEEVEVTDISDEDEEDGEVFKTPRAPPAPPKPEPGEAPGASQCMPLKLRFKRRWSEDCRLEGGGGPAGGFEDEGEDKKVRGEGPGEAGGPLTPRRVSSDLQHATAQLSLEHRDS
An outline of the steps: as §1

For another test, the target named is T9, ETV3L (Homo sapiens, UniProt Q6ZN32 1-361).
T9 sequence: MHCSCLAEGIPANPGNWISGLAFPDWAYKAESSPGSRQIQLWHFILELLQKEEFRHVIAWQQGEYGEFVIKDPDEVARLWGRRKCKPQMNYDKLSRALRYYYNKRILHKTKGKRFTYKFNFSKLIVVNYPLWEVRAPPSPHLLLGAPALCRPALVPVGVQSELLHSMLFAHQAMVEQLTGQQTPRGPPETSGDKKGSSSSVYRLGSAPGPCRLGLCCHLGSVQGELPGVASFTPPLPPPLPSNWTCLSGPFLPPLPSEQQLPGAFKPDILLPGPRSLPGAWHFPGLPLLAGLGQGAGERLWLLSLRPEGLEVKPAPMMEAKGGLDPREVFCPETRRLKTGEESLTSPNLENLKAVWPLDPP
An outline of the steps:
as §1

A further test has as its target T10, ETS2 (Homo sapiens, UniProt P15036 1-469).
T10 sequence: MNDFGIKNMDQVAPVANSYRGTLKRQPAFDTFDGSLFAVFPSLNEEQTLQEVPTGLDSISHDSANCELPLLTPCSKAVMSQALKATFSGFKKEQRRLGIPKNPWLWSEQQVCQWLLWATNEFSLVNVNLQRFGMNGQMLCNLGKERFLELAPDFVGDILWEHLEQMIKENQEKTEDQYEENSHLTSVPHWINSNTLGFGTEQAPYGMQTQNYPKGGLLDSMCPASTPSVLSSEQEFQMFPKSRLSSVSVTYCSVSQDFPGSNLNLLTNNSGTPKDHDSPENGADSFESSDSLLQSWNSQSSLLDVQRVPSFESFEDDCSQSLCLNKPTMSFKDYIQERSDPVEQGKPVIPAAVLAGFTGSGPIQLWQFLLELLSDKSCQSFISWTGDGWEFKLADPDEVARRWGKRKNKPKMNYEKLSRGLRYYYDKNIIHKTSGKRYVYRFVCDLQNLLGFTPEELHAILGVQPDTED
An outline of the steps:
as §1

Another test concerns the target T11, ETV7 (Homo sapiens, UniProt Q9Y603 1-341).
T11 sequence: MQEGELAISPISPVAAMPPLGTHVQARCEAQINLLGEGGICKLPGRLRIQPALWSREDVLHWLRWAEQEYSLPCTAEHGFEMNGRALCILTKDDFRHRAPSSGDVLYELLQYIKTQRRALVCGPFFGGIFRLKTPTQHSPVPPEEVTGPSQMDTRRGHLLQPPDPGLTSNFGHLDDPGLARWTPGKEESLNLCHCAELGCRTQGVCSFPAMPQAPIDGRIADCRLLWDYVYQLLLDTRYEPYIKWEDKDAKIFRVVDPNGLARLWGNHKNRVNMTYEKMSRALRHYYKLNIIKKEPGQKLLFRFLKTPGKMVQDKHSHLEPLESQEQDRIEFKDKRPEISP
An outline of the steps:
as §1

In another test the target is T12, ETV3 (Homo sapiens, UniProt P41162-2 1-143).
T12 sequence: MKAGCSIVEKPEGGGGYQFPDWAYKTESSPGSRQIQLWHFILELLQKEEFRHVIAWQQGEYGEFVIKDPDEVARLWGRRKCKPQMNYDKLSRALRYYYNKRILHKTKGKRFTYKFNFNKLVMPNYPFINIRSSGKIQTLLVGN
In outline: as §1

The next test addresses ETV6 (Homo sapiens, UniProt P41212 1-452). An outline of the steps: as §1

ETV6, sequence (P41212 whole entry): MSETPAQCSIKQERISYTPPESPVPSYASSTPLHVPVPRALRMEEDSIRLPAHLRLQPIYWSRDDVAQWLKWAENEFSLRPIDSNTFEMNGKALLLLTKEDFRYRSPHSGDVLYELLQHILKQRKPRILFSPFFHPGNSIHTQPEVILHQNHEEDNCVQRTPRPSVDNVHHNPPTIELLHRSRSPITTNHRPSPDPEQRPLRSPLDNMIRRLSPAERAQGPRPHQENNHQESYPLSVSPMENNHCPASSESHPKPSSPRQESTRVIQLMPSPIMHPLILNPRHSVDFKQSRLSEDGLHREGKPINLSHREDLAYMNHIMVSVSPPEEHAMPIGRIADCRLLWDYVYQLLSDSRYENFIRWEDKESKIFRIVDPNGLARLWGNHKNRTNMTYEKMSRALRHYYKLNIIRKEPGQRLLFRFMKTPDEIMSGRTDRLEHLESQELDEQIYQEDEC
ELF4, sequence (Q99607 whole entry): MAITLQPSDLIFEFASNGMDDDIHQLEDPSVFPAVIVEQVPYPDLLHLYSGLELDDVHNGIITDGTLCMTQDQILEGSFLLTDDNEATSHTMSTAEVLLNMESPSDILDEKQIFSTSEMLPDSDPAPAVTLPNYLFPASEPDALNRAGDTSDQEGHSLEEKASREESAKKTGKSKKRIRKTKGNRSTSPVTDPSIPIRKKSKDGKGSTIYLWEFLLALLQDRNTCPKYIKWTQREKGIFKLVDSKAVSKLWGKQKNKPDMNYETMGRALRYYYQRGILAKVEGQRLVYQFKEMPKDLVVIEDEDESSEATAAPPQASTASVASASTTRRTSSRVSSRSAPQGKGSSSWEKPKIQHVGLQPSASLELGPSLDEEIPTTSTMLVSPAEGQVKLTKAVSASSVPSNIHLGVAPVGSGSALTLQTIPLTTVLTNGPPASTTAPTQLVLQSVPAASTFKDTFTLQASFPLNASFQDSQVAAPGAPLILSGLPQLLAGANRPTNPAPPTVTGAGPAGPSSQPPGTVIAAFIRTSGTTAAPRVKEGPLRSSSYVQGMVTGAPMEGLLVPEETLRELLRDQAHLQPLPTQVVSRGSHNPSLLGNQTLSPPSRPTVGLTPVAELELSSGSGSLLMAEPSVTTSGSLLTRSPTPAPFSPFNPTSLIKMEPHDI
SPIB, sequence (Q01892 whole entry): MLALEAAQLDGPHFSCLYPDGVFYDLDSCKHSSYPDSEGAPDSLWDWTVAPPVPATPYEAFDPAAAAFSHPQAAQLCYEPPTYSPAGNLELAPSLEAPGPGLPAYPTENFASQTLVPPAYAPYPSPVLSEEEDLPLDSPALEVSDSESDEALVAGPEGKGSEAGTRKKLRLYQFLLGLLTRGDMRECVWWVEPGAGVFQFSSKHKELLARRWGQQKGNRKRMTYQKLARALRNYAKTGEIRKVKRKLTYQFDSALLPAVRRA
ELF1, sequence (P32519 whole entry): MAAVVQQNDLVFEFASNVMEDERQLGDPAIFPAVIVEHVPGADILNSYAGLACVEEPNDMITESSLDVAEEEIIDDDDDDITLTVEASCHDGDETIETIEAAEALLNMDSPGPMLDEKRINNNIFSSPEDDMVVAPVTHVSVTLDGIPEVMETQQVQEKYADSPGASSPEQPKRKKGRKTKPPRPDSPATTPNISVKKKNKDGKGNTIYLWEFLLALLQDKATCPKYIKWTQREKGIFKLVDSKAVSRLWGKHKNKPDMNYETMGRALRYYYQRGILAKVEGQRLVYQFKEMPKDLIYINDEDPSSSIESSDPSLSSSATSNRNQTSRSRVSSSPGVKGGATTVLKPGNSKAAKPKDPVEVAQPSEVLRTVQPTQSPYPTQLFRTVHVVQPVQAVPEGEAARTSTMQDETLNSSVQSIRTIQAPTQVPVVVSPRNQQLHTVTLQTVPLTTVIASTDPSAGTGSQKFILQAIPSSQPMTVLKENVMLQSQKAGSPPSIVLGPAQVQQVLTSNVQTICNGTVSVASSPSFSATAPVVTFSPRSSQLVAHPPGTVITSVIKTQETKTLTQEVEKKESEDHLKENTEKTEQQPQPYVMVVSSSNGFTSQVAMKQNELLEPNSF
ETV1, sequence (P50549 whole entry): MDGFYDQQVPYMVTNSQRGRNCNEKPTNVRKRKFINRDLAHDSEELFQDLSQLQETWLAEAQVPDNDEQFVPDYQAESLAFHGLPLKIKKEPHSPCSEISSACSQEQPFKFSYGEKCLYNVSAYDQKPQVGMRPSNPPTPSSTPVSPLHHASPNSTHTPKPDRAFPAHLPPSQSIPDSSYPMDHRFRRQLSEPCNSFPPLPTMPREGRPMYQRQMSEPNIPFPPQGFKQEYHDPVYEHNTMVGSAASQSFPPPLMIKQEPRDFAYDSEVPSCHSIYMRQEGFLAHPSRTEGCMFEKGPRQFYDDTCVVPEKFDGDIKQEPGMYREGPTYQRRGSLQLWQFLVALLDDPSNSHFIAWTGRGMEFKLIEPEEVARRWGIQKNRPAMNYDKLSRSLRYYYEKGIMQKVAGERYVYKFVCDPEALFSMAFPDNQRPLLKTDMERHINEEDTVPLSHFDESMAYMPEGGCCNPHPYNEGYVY

TGATTG: the binding signal with FLI1 is 1.16 fold enrichment (6-mer frequency, TF over GST control); in the test with ELK1 it was 1.16 fold enrichment (6-mer frequency, TF over GST control); with ERG it was 1.08 fold enrichment (6-mer frequency, TF over GST control); with ELF1, 1.06 fold enrichment (6-mer frequency, TF over GST control); with SPIB, 1.09 fold enrichment (6-mer frequency, TF over GST control); in the test with ELK3, 1.11 fold enrichment (6-mer frequency, TF over GST control). In addition, the binding signal was 1.05 fold enrichment (6-mer frequency, TF over GST control) in the test with SPIC; 1.02 fold enrichment (6-mer frequency, TF over GST control) with ELF4; 1.06 fold enrichment (6-mer frequency, TF over GST control) with ETV2; 1.05 fold enrichment (6-mer frequency, TF over GST control) with ELF3; 1.1 fold enrichment (6-mer frequency, TF over GST control) with ETV1; 1.13 fold enrichment (6-mer frequency, TF over GST control) with ERF. The binding signal with ETV3L was 1.09 fold enrichment (6-mer frequency, TF over GST control); with ETS2, 1.01 fold enrichment (6-mer frequency, TF over GST control); in the test with ETV7 it was 1.05 fold enrichment (6-mer frequency, TF over GST control); in the test with ETV3, 1.05 fold enrichment (6-mer frequency, TF over GST control); with ETV6, 1.04 fold enrichment (6-mer frequency, TF over GST control).
